# Test results: PubChem BioAssay AID743279 (National Center for Advancing Translational Sciences (NCATS), 2014)
# In all, about 360,000 compounds went through this assay and about 17,000 (4.7%) were called active. Roughly 5% stayed inconclusive and do not appear here. The sample as a whole holds a higher share of actives than the screen did. Unmarked numbers belong to inactive results. Rule as the data show it: active = activity change below about -50%; inconclusive = mostly about -30% to -49%; inactive = weaker than that.
# Test: qHTS for Inhibitors of Inflammasome Signaling: IL-1-beta AlphaLISA Primary Screen
# Settings: THP-1 LPS/ATP IL-1B secretion, 16 h; at 57.5 µM, hits give low values
# In short: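 Secreted IL-1B measured by AlphaLISA bead assay after 16 h compound exposure of THP-1 cells; compounds (final up to 57.5 uM) added 1 h before LPS (250 ng/mL) and ATP (1.25 mM) stimulation; lower signal means less secretion.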
# % is scaled to controls: 0 for no effect and ±100 for the full control effect.
row,SMILES,activity change
1,COc1cccc(/C=C2\C=C(c3ccc(C)cc3)OC2=O)c1OC(C)=O,-5.9%
2,Cc1cc(-c2n[nH]c(=S)n2/N=C/C(Br)=C/c2ccccc2)n[nH]1,-103% (active)
3,O=C(NCc1cccnc1)c1ccc2nc([C@@H]3O[C@H](CO)[C@H](O)[C@H](O)[C@H]3O)[nH]c2c1,2.47%
4,CSC1=NN(c2ccccc2)CN(c2ccccc2)N1C,-27.8%
5,CC(=O)Nc1ccc(-c2csc(NC(=O)Nc3ccccc3)n2)cc1,-57.5% (active)
6,O=c1c(-c2ccc(Cl)cc2)[n+]([O-])c2ccccc2n1OCc1nc2ccccc2[nH]1,14.2%
7,CCCCn1c(N)c(N(CCOC)C(=O)c2sc3ccccc3c2Cl)c(=O)[nH]c1=O,-21.6%
8,Cc1ccc(S(=O)(=O)n2oc(=O)c(C3CCCCC3)c2N)cc1,-0.476%
9,S=C(Nc1ccc(Cl)cc1Cl)N1CCCC1,-2.45%
10,NS(=O)(=O)c1ccc(NC(=O)COC(=O)CCc2c[nH]c3ccccc23)cc1,0%
11,COc1ccc(OC)c(C2C3=C(N=c4s/c(=C\c5cccc(O)c5)c(=O)n42)c2ccccc2CC3)c1 (centres undefined),-55.4% (active)
12,CCOc1ccc(NC(=O)COc2ccc(S(=O)(=O)N3CCCC3)cc2)cc1,5.76%
13,Cc1cc(Br)ccc1NC(=O)c1sc2ncn(CC(=O)N3CCN(c4ccccn4)CC3)c(=O)c2c1C,28.3%
14,Cc1cc(NC(=O)CCC(=O)N(c2ccccc2)C(C(=O)NC2CCCC2)c2ccncc2)no1 (centres undefined),-1.05%
15,CCOC(=O)[C@]12CCCC=C1N(CCC1=CCCCC1)C(=O)[C@H](CC(=O)N1CCOCC1)C2,12.3%
16,Cc1ccc2c(c1)c1ncnc(N3CCc4ccccc4C3)c1n2C,-19.9%
17,COc1ccc(C(=O)NCC(=O)N/N=C/c2ccc([N+](=O)[O-])o2)cc1OC,-85.8% (active)
18,COc1ccc(C(=O)NCCNc2ccc([N+](=O)[O-])cn2)cc1,40.6%
19,Cc1cc(C)c2c(=O)n3c(nc2c1)C(CC(C)C)NC(=O)c1cc2ccccc2cc1-3 (centres undefined),24.5%
20,CCN(CC)S(=O)(=O)c1ccc(N2CCN(C)CC2)c(NC(=O)Nc2ccccc2F)c1,-72.3% (active)

row,SMILES,activity change
1,CC(C[N+](C)(C)C)OC(N)=O (centres undefined),8.81%
2,CSc1ncnc2c1ncn2CCCNCC1CCCCC1,16.5%
3,O=C1OC[C@@H]2CCCN2C(=O)[C@H](CC(=O)N(CCO)Cc2ccccc2)C/C=C\CC[C@@H]1Cc1ccc(F)cc1,-27.7%
4,Fc1ccccc1/C=N/Nc1cc(N2CCCCC2)ncn1,-12%
5,CCC(c1nc2ccccc2[nH]1)n1c(=O)c(-c2cccs2)nc2ccccc21 (centres undefined),-20%
6,CC(C(=O)NCCc1ccc(S(N)(=O)=O)cc1)N1C(=O)CC(C)(C)Sc2ccccc21 (centres undefined),25.8%
7,O=C(NCCO)c1cccc(-c2cccc3nccn23)c1,81.9%
8,CC1CN(C(=O)c2ccc([N+](=O)[O-])s2)CC(C)O1 (centres undefined),22.4%
9,O[C@@H]1C[C@H](c2ccccc2)N(Cc2cccs2)C[C@H]1n1cc(C2CC2)nn1,-20.7%
10,O=C(c1cn2ccccc2n1)N1CCc2c([nH]c3ccccc23)C1c1ccccn1 (centres undefined),-15.2%
11,CNC(=O)N1c2ccccc2C=Cc2ccccc21,0%
12,O=C(OCCOc1ccccc1Cl)c1cc(S(=O)(=O)N2CCCCC2)ccc1N1CCOCC1,11.6%
13,Cc1ccc(-c2nc3ccc(Br)cn3c2Cc2ccccc2C(F)(F)F)cc1,16.5%
14,Cc1ccc(C(=O)CN2C(=O)NC3(CCc4ccccc43)C2=O)c(C)c1 (centres undefined),-6.4%
15,COc1cc(OC)nc(S(C)(=O)=O)n1,-95.5% (active)
16,Cc1ccc(NC(=O)C(c2ccccc2)N2CCN(C(=O)c3ccco3)CC2)cc1 (centres undefined),16.1%
17,O=C(Nc1ccc(Sc2ccc(Br)cc2)cc1)c1ccco1,-22.6%
18,COc1ccc(CCNC(=O)c2cnc(Cl)c(Cl)c2)cc1,-107% (active)
19,C=CCN1C=C(C(=O)c2ccccc2)C(=O)CC1,14%
20,Cc1cccc(C2c3[nH]c4ccccc4c3CCN2C(=O)c2cc(-c3cccn3C)n[nH]2)n1 (centres undefined),-60% (active)

row,SMILES,activity change
1,CCOC(=O)N1CCC(NC(=O)Cn2cc3c(n2)CCCCC3)CC1,2.25%
2,CCOC(=O)C1=C(C)N=c2s/c(=C\C(=O)OC)c(=O)n2C1c1ccc(OC)cc1 (centres undefined),10.3%
3,Cc1ccc(Nc2cc(C)nc3c(C)ccc([N+](=O)[O-])c23)cc1,-61.1% (active)
4,CCN(CCCNC(=O)CSc1cc(=O)n(C)c2cc(Cl)ccc12)Cc1ccccc1,-66.3% (active)
5,COc1ccc(-c2nc3ccc(Br)cn3c2Cc2ccc(C)cc2)cc1OC,-15.5%
6,CCOC(=O)C1=CC[C@@H](c2ccccc2)N(S(=O)(=O)c2ccc(C)cc2)[C@H]1c1cccc(OC)c1,2.13%
7,O=c1[nH]c(=S)[nH]c(O)c1/C=C1\C=Nc2ccccc21,-3.38%
8,O=[N+]([O-])c1ccccc1Nc1ccc(O)cc1,-11.5%
9,COc1ccc(N(C)S(=O)(=O)c2ccc3c(c2)CC(C)N3C(=O)C2CC2)c(OC)c1 (centres undefined),-63.4% (active)
10,c1ccc(Cc2c(-c3ccco3)nc3c4ccccc4ccn23)cc1,-21.7%
11,COC1C(CO)OC(n2cnc3c(=S)nc(N)[nH]c32)C1O (centres undefined),2.88%
12,C[C@@H]1CN([C@@H](C)CO)C(=O)c2c(c3ccccc3n2C)-c2ccccc2CO[C@H]1CN(C)C(=O)C1CC1,23%
13,COc1ccc(CNC(=O)COC(=O)c2sccc2C)cc1OC,12.1%
14,COc1ccc(N(C(=O)c2snc(C(N)=O)c2N)C(C(=O)NC2CCCC2)c2ccco2)cc1OC (centres undefined),37%
15,COc1ccc(C(CNC(=O)COc2ccccc2OC)N2CCCCC2)cc1 (centres undefined),-6.28%
16,O=C(Nc1nnc([C@H]2C[C@H](O)[C@@H](CO)O2)s1)c1cccc(Cl)c1,25.3%
17,CCC(=O)N1CCC(C)(C(=O)Nc2cc(OC)c(OC)c(OC)c2)C1 (centres undefined),33.3%
18,COC(=O)c1c(C)oc(C)c1S(=O)(=O)Nc1ccc(C(C)C)cc1,5.75%
19,O=c1[nH]c(NCCO)nnc1Cc1ccc(Cl)cc1,-0.873%
